Results filed as inconclusive are left out. The source made the active and inactive calls. Unless noted, calls come from the whole dose curve; as a rule, active = well fitted curve in the direction sought with a large enough effect; inconclusive = small, poorly fitted or top-dose-only effect, or another doubt; inactive = no such curve, though single readings can be large; an effect the other way counts as inactive or inconclusive.

Test [1] in a line: S16 Schwann cell PMP22 intronic element firefly luciferase assay (AID 624032). Note: nearly all actives have a fitted effect of over 30% in size. The gist of the method: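 Rat S16 Schwann cells stably carrying a PMP22 intronic element-driven Fluc reporter were seeded overnight, then exposed to compounds for 24 h at 37 °C. Luminescence was normalized to PTC124 (positive control) and DMSO (0% activity).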
Test [2] can be described thus: S16 Schwann cell PMP22 intronic element beta-lactamase assay (AID 624044; calls by dose curve; note: nearly all actives have a fitted effect of over 15% in size). The gist of the method:
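Rat S16 Schwann cells with beta-Lac driven by a PMP22 intronic element, compound-treated 24 h at 37 °C. LiveBLAzer FRET B/G read: 460 nm normalized to potassium clavulanate vs DMSO; 535 nm FRET as viability; concentration-effect curves classified.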

Test [3] deals with CP237. The test is described as follows: qHTS profiling for inhibitors of Plasmodium falciparum proliferation (AID 504749). Note: nearly all actives have a fitted effect of over 60% in size. Note: potency is the fitted concentration of half-maximal effect. Particulars: P. falciparum in erythrocytes, SYBR Green DNA, 72 h; series mostly up to 12.8 µM. The procedure, abridged:
(§1)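 Parasite proliferation within erythrocytes, 72 h exposure. Endpoint: SYBR Green I fluorescence after overnight lysis at room temperature. Controls: 0.29 uM artemisinin, DMSO.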
In general terms: In qHTS, concentration-response curves come from the screen itself.

The test system of test [4] is CP266. The test is described as above. The conditions noted are these: P. falciparum in erythrocytes, SYBR Green DNA, 72 h; series mostly up to 12.8 µM. The gist of the method:
as §1

Test [5] relates to CP269. Described as above. The conditions noted are these: P. falciparum in erythrocytes, SYBR Green DNA, 72 h; series mostly up to 12.8 µM. The gist of the method:
as §1

Test [6] concerns CP297. Described as above. The conditions noted are these: P. falciparum in erythrocytes, SYBR Green DNA, 72 h; series mostly up to 12.8 µM. The procedure, abridged:
as §1

Test [7] concerns CP315. Described as above. Particulars: P. falciparum in erythrocytes, SYBR Green DNA, 72 h; series mostly up to 12.8 µM. The gist of the method: as §1
For test [8], the system named is CP335. Described as above. Particulars: P. falciparum in erythrocytes, SYBR Green DNA, 72 h; series mostly up to 12.8 µM. The gist of the method:
as §1

The test system of test [9] is DIV17. The description is as above. Particulars: P. falciparum in erythrocytes, SYBR Green DNA, 72 h; series mostly up to 12.8 µM. The procedure, abridged:
as §1

Test [10] concerns GB4. The test is described as above. Particulars: P. falciparum in erythrocytes, SYBR Green DNA, 72 h; series mostly up to 12.8 µM. The procedure, abridged: as §1
The test system of test [11] is P94_40. The test is described as above. The conditions noted are these: P. falciparum in erythrocytes, SYBR Green DNA, 72 h; series mostly up to 12.8 µM. The gist of the method:
as §1

Test [12] concerns PC26. The test is described as above. Particulars: P. falciparum in erythrocytes, SYBR Green DNA, 72 h; series mostly up to 12.8 µM. The gist of the method: as §1
In test [13] the test system is W2. Described as above. Particulars: P. falciparum in erythrocytes, SYBR Green DNA, 72 h; series mostly up to 12.8 µM. The procedure, abridged:
as §1

For test [14], the target named is Cytochrome P450 2C9 (Homo sapiens) (UniProt P11712). The test is described as follows: qHTS Assay for Inhibitors and Substrates of Cytochrome P450 2C9 (AID 883). Note: nearly all actives have a fitted effect of over 60% in size. The procedure, abridged: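 Human CYP2C9 (10nM) hydroxylated Luciferin-H (100uM, at its KM) to luciferin in 25mM KPO4. Compound was preincubated 10 min at 37C, then NADPH regeneration started a 60 min reaction at 37C. Luminescence was read after detection reagent, normalized to 57uM sulphaphenazole.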
Sequence of Cytochrome P450 2C9 (Homo sapiens) (P11712 whole entry, looked up): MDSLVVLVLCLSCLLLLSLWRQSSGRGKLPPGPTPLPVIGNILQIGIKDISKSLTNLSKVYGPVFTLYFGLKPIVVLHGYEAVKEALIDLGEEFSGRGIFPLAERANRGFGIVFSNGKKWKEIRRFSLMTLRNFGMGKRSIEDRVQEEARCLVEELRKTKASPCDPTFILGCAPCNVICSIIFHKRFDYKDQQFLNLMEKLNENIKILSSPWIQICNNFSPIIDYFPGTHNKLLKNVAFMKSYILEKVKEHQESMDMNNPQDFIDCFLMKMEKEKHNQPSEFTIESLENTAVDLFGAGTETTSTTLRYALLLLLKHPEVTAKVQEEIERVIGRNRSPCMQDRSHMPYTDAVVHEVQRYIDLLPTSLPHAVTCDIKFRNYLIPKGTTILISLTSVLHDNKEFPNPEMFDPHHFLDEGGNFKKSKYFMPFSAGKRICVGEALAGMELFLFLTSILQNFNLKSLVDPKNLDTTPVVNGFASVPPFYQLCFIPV

Test [15] has as its target Cytochrome P450 3A4 (Homo sapiens) (UniProt P08684). The test is described as follows: qHTS Assay for Inhibitors and Substrates of Cytochrome P450 3A4 (AID 884). Note: nearly all actives have a fitted effect of over 50% in size. The gist of the method: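 20 nM human CYP3A4 with 25 uM Luciferin-PPXE (at KM) in 200 mM KPO4, preincubated 10 min with compound; NADPH regeneration started a 60 min RT reaction. Luciferin detected by luminescence, normalized to 57 uM ketoconazole as full inhibition.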

For test [16], the target named is Cytochrome P450 2C19 (Homo sapiens) (UniProt P33261). The test is described as follows: qHTS Assay for Inhibitors and Substrates of Cytochrome P450 2C19 (AID 899). Note: nearly all actives have a fitted effect of over 60% in size. The procedure, abridged:
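Human CYP2C19 (5nM) with Luciferin-H EGE at 10uM (its KM) in 50mM KPO4 was preincubated with compound for 10 min at 37C. NADPH regeneration started a 60 min 37C reaction. Luciferin was read by luminescence, normalized to 57uM ketoconazole.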

For test [17], the system named is 7G8. The test is described as follows: qHTS profiling for inhibitors of Plasmodium falciparum proliferation (AID 504749). Note: nearly all actives have a fitted effect of over 60% in size. Note: potency is the fitted concentration of half-maximal effect. The conditions noted are these: P. falciparum in erythrocytes, SYBR Green DNA, 72 h; series mostly up to 12.8 µM. The procedure, abridged:
as §1

Test [18] deals with CP215. The description is as above. Particulars: P. falciparum in erythrocytes, SYBR Green DNA, 72 h; series mostly up to 12.8 µM. The procedure, abridged: as §1

Sequence of Cytochrome P450 2C19 (Homo sapiens) (P33261 whole entry, looked up): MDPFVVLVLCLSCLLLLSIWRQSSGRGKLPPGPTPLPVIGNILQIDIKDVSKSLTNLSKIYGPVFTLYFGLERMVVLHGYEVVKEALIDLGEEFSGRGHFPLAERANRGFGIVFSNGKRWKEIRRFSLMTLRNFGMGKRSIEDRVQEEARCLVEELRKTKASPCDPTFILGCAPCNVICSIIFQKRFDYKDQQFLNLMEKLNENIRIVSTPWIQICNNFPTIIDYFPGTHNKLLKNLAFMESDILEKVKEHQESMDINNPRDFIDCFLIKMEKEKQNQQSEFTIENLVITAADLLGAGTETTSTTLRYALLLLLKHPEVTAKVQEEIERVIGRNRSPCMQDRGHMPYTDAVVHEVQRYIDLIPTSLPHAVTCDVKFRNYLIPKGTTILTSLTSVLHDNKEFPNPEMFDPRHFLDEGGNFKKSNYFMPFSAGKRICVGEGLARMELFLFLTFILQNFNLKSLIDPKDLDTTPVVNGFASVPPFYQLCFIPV
Sequence of Cytochrome P450 3A4 (Homo sapiens) (P08684 whole entry, looked up): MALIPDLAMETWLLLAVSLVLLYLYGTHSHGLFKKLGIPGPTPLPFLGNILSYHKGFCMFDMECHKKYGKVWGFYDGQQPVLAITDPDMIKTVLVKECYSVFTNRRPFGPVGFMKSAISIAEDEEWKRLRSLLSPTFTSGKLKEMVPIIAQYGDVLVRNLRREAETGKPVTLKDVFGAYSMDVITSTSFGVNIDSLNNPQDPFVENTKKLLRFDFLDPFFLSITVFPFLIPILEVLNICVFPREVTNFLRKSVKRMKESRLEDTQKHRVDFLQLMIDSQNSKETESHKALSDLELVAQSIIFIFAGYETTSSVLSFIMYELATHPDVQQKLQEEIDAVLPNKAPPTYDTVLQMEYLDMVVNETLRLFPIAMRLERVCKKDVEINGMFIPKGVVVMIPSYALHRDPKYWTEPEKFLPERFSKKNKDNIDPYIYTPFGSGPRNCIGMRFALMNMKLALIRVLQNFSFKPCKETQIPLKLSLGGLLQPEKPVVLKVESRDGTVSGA

`CC1(C)O[C@@H]2C[C@H]3[C@H]4C[C@H](F)C5=CC(=O)CC[C@]5(C)[C@@H]4[C@H](O)C[C@]3(C)[C@]2(C(=O)CO)O1`: the Potency entry in test [1], in [2], in [3], in [4], in [5] and in test [6] was “inactive” in each case. The Potency result in [7], in test [8], in test [9], in test [10], in test [11] and in test [12] was “inactive” in each case. Also, in test [13], the Potency entry was “inactive”.

Regarding `CNC[C@H](O)c1ccc(OC(=O)C(C)(C)C)c(OC(=O)C(C)(C)C)c1`, the Potency result in [2], in [3], in [4], in test [6], in test [8] and in test [11] was “inactive” throughout.

As for `Cc1onc(-c2c(Cl)cccc2Cl)c1C(=O)N[C@H]1C(=O)N2[C@H]1SC(C)(C)[C@H]2C(=O)O`, the Potency entry in test [14], in [15] and in test [16] was “inactive” throughout.

On to `CCC[C@H]1C[C@H](C(=O)N[C@H]([C@@H]2O[C@H](SC)[C@@H](O)[C@H](O)[C@@H]2O)[C@H](C)O)N(C)C1`, for which the Potency entry in test [14] is “inactive”.

In the case of `CCC(=O)O[C@@H]1[C@H](C)O[C@H](O[C@H]2[C@@H](N(C)C)[C@H](O)[C@@H](O[C@@H]3[C@@H](CC=O)C[C@@H](C)[C@@H](O)/C=C\C=C/C[C@@H](C)OC(=O)C[C@@H](OC(=O)CC)[C@H]3OC)O[C@H]2C)C[C@]1(C)O`, the Potency result in test [10] and in test [12] was “inactive” in each case. In [13], the Potency is 2.03 µM (active).

Regarding `COc1cc2nc(N3CCN(C(=O)[C@@H]4CCCO4)CC3)nc(N)c2cc1OC`, the Potency entry in test [1], in [17], in [18], in [3], in [5] and in test [6] was “inactive” each time. In addition, the Potency result in test [7], in test [8], in [9], in [10], in test [11] and in test [12] was “inactive” in each case.

As for `COc1cc(N)c(Cl)cc1C(=O)N[C@H]1CCN(CCCOc2ccc(F)cc2)C[C@H]1OC`, the compound was classed as inactive in test [14] and in test [16]. Also, the Potency entry in test [2], in test [18], in [4], in test [6] and in [7] was “inactive” throughout. Moreover, the Potency in [17] is 5.01 µM (active); in [11], 3.16 µM (active); in [13], 5.1 µM (active).

As for `CC(C)(C)NC[C@H](O)COc1cccc2c1CCC(=O)N2`, the Potency entry in test [2], in [17], in test [18], in [3], in [4] and in test [5] was “inactive” each time. For the same compound, the Potency entry in test [6], in [7], in test [9], in test [10], in [11] and in test [12] was “inactive” throughout. In addition, in test [13], the Potency result is “inactive”.

Regarding `C=CCOc1ccccc1OC[C@H](O)CNC(C)C`, the Potency entry in [14], in test [1], in test [2], in test [17], in [5] and in [8] was “inactive” throughout. The Potency result in [9] and in [12] was “inactive” in each case. In addition, the Potency in test [3] was 3.16 µM (active); in [13], 1.14 µM (active).

On to `CS(=O)(=O)c1ccc([C@H](O)[C@H](CO)NC(=O)C(Cl)Cl)cc1`, for which the Potency entry in [1], in test [2], in [17], in test [4], in [9] and in test [12] was “inactive” in each case.
